Measured values: PubChem BioAssay AID1159580 (chemical genetic matrix, 2015)
“And” between values parts separate entries of the source, which are not always exact repeats. Equal entries are not always repeated. Among all 5,500 compounds or so, about 2,000 (36%) were called active. About 18% were inconclusive and are not listed. No stated cut-off is given here; in the data, active means normalized growth mostly below about 0.91 (no sharp cut-off); inconclusive means no clear call, values can overlap the other calls; inactive means mostly above about 0.92. The list shows a part of the results.

Assay: chemical genetic growth profiling, strain panel (AID 1159580);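 further: tested at 20 µM; growth read once vehicle control cultures reached saturation at 30 °C; 1 = growth at the plate median or of vehicle wells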
Details: S. cerevisiae deletion strains, growth OD

Measured: normalized growth

N=C(N)N
inactive: locus YAL013W, strain DEP1, stronger effect = lower value 1.01 | locus YAL021C, strain ccr4, stronger effect = lower value 0.995 | locus YAL026C, strain drs2, stronger effect = lower value 0.994 | locus YAL030W, strain snc1, stronger effect = lower value 0.993 | locus YBL061C, strain skt5, stronger effect = lower value 0.992 | locus YBR009C, strain hhf1, stronger effect = lower value 1.01 | locus YBR021W, strain FUR4, stronger effect = lower value 1.03 | locus YBR023C, strain chs3, stronger effect = lower value 1.01 | locus YBR171W, strain sec66, stronger effect = lower value 0.977 | locus YBR229C, strain ROT2, stronger effect = lower value 0.999 | locus YBR231C, strain swc5, stronger effect = lower value 0.98 | locus YBR279W, strain paf1, stronger effect = lower value 0.993 | locus YCL011C, strain gbp2, stronger effect = lower value 1.01 | locus YCL016C, strain dcc1, stronger effect = lower value 1.01 | locus YCL029C, strain bik1, stronger effect = lower value 0.963 | locus YCL061C, strain MRC1, stronger effect = lower value 0.996 | locus YCL069W, strain vba3, stronger effect = lower value 0.998 | locus YCR088W, strain abp1, stronger effect = lower value 0.992 | locus YDL005C, strain med2, stronger effect = lower value 0.987 | locus YDL035C, strain GPR1, stronger effect = lower value 1.03 | locus YDL040C, strain nat1, stronger effect = lower value 1 | locus YDL074C, strain BRE1, stronger effect = lower value 1.01 | locus YDL101C, strain DUN1, stronger effect = lower value 0.991 | locus YDL134C, strain PPH21, stronger effect = lower value 1.01 | locus YDL185W, strain tfp1, stronger effect = lower value 0.968 | locus YDL192W, strain arf1, stronger effect = lower value 0.982 | locus YDR001C, strain nth1, stronger effect = lower value 0.994 | locus YDR069C, strain doa4, stronger effect = lower value 0.983 | locus YDR101C, strain arx1, stronger effect = lower value 0.994 | locus YDR137W, strain rgp1, stronger effect = lower value 1 | locus YDR150W, strain NUM1, stronger effect = lower value 0.992 | locus YDR159W, strain sac3, stronger effect = lower value 0.929 | locus YDR162C, strain NBP2, stronger effect = lower value 0.996 | locus YDR195W, strain ref2 0.943 | locus YDR297W, strain sur2, stronger effect = lower value 0.993 | locus YDR318W, strain mcm21, stronger effect = lower value 0.981 | locus YDR334W, strain swr1, stronger effect = lower value 0.992 | locus YDR335W, strain msn5, stronger effect = lower value 1.06 | locus YDR388W, stronger effect = lower value 0.972 | locus YDR392W, strain spt3, stronger effect = lower value 0.875 | locus YDR502C, strain sam2, stronger effect = lower value 0.999 | locus YEL003W, strain gim4, stronger effect = lower value 0.992 | locus YEL037C, strain rad23, stronger effect = lower value 0.998 | locus YEL061C, strain CIN8 (second series), stronger effect = lower value 1 | locus YEL061C, strain CIN8, stronger effect = lower value 0.996 | locus YER015W, strain faa2, stronger effect = lower value 0.999 | locus YER016W, strain bim1, stronger effect = lower value 0.997 | locus YER110C, stronger effect = lower value 0.976 | locus YER111C, strain swi4, stronger effect = lower value 0.998 | locus YER155C, strain BEM2 (second series), stronger effect = lower value 0.976 | locus YER155C, strain BEM2, stronger effect = lower value 1 | locus YER167W, strain BCK2, stronger effect = lower value 1.02 | locus YFR010W, strain ubp6, stronger effect = lower value 0.995 | locus YGL078C, strain dbp3, stronger effect = lower value 1 | locus YGL086W, strain mad1, stronger effect = lower value 1.01 | locus YGL167C, strain pmr1, stronger effect = lower value 1 | locus YGL173C, strain kem1, stronger effect = lower value 0.987 | locus YGL227W, strain vid30, stronger effect = lower value 0.991 | locus YGL240W, strain doc1, stronger effect = lower value 0.999 | locus YGL248W, strain PDE1, stronger effect = lower value 1 | locus YGL253W, strain hxk2, stronger effect = lower value 1 | locus YGR078C, strain PAC10, stronger effect = lower value 0.997 | locus YGR135W, strain pre9, stronger effect = lower value 1 | locus YGR229C, strain SMI1, stronger effect = lower value 1.04 | locus YGR252W, strain gcn5, stronger effect = lower value 1.13 | locus YHR013C, strain ard1, stronger effect = lower value 1.01 | locus YHR027C, strain rpn1, stronger effect = lower value 1.01 | locus YHR030C, strain SLT2, stronger effect = lower value 1 and 1.05 | locus YHR079C, strain IRE1 (second series), stronger effect = lower value 0.977 | locus YHR079C, strain IRE1, stronger effect = lower value 1.03 | locus YHR094C, strain hxt1, stronger effect = lower value 0.974 | locus YHR129C, strain ARP1, stronger effect = lower value 0.992 | locus YHR142W, strain chs7, stronger effect = lower value 1.02 | locus YHR200W, strain rpn10, stronger effect = lower value 0.992 | locus YIL066C, strain RNR3, stronger effect = lower value 0.994 | locus YIL073C, strain SPO22, stronger effect = lower value 0.9 | locus YIL125W, strain kgd1, stronger effect = lower value 0.991 | locus YIR030C, strain dcg1, stronger effect = lower value 0.99 | locus YJL092W, strain hpr5, stronger effect = lower value 0.999 | locus YJL095W, strain BCK1 (second series), stronger effect = lower value 0.998 | locus YJL095W, strain BCK1, stronger effect = lower value 0.993 and 1.05 | locus YJL115W, strain asf1, stronger effect = lower value 0.99 | locus YJL129C, strain trk1, stronger effect = lower value 0.985 | locus YJL134W, strain LCB3, stronger effect = lower value 0.997 | locus YJL154C, strain vps35, stronger effect = lower value 0.994 | locus YJL164C, strain tpk1, stronger effect = lower value 1.01 | locus YJL166W, strain qcr8, stronger effect = lower value 1.01 | locus YJL168C, strain set2, stronger effect = lower value 0.975 | locus YJL187C, strain SWE1 (second series), stronger effect = lower value 0.946 | locus YJL187C, strain SWE1, stronger effect = lower value 0.993 | locus YJR043C, strain POL32, stronger effect = lower value 0.999 | locus YJR066W, strain TOR1, stronger effect = lower value 0.957
